In PubChem BioAssay (NCATS):
Results filed as inconclusive are left out. The source made the active and inactive calls. Unless noted, calls follow the shape of the full dose curve.

Tests used:
[1] = qHTS to identify inhibitors of the type 1 interferon - major histocompatibility complex class I in skeletal muscle: primary screen against the NCATS Pharmaceutical Collection (AID 1347407; active = well fitted curve in the direction sought with a large enough effect; an effect the other way counts as inactive or inconclusive;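 also: luminescence of HiBiT knocked into endogenous HLA-B as interferon-induced MHC class I level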)
How it was run: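 Luminescence from HiBiT-tagged endogenous HLA-B*08:01 served as the read-out of IFN-beta-induced MHC class I in CRISPR-engineered C25cl48 myoblasts. Cells received 4 ng/ml IFN-beta plus compound (high final 46 uM, […]) for 24 h.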

[2] = molecular target: Protein phosphatase 1D (Homo sapiens) (UniProt O15297); assay: RapidFire Mass Spectrometry qHTS Assay for Modulators of WT P53-Induced Phosphatase 1 (WIP1) (AID 1347424; active = well fitted curve in the direction sought with a large enough effect; an effect the other way counts as inactive or inconclusive;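 also: amount of dephosphorylated VEPPL-S-QETFS peptide product formed by WIP1; series mostly up to about 63 µM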)
Sequence of Protein phosphatase 1D (Homo sapiens) (O15297 whole entry, looked up): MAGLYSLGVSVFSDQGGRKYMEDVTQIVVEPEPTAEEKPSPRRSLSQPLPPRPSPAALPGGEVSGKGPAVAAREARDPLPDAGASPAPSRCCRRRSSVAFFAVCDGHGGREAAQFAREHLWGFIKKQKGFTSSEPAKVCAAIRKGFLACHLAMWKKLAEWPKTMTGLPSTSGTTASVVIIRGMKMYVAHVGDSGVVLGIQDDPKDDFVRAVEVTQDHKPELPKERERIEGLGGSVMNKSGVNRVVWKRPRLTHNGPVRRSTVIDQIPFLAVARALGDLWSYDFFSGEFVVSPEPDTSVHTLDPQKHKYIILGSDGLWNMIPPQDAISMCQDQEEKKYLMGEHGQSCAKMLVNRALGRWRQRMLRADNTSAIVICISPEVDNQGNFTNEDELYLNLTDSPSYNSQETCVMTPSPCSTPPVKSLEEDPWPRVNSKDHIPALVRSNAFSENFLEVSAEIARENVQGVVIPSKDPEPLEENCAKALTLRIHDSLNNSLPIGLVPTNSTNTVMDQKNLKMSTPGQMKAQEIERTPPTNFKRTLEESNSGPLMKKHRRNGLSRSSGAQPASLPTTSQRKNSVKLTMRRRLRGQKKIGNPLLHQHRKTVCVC
How it was run: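 WIP1 (10 nM final) was preincubated 1 h at room temperature with compounds in Tris-HCl pH 7.5, 30 mM MgCl2, TCEP, EGTA, BSA; 2 uM VEPPL-pS-QETFS phosphopeptide was added for 5 min, quenched with formic acid, and dephosphorylated product quantified by RapidFire MS.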

[3] = molecular target: Protein phosphatase 1D (Homo sapiens) (UniProt O15297); assay: Rhodamine-PBP qHTS Assay for Modulators of WT P53-Induced Phosphatase 1 (WIP1) (AID 1347425; active = well fitted curve in the direction sought with a large enough effect; an effect the other way counts as inactive or inconclusive)
How it was run: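 WIP1 (5 nM final) was preincubated with compound for 1 hour at room temperature. It then dephosphorylated 10 uM VEPPL-pS-QETFS peptide in Tris-HCl pH 7.5 with 30 mM MgCl2. Released Pi was detected by 10 uM Rh-PBP fluorescence (ex 525/em 598 nm) read at 1-min intervals for 11 min, as delta f1 - f0.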

[4] = Primary qHTS for inhibitors of La Crosse Virus (LACV) - induced cell death in SH-SY5Y cells (AID 1508616; active = well fitted curve in the direction sought with a large enough effect; an effect the other way counts as inactive or inconclusive;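 also: top concentration of the series differs between compounds; higher means more rescue of cells from virus-induced death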)
How it was run: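 Protection against LACV-induced cell death is scored in SH-SY5Y cells exposed to compounds and virus (0.01 MOI) for 6 days. Data normalized to virus-infected DMSO wells and virus-free DMSO wells.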

[5] = molecular target: Calcium and integrin-binding protein 1 (Homo sapiens) (UniProt Q99828); assay: Primary qHTS for Identification of Calcium Integrin Binding Protein 1 (CIB1) Competitor (AID 1508620; active = well fitted curve in the direction sought with a large enough effect; an effect the other way counts as inactive or inconclusive;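 also: GST tagged CIB1 binding a fluorescein labelled alphaIIb integrin peptide tracer; top concentration of the series differs between compounds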)
Sequence of Calcium and integrin-binding protein 1 (Homo sapiens) (Q99828 whole entry, looked up): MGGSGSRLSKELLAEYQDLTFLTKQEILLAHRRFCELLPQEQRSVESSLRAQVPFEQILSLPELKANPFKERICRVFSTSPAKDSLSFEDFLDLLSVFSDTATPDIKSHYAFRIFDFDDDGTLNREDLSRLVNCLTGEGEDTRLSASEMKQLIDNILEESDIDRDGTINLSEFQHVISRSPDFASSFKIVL
How it was run: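 Fluorescence polarization competition: CIB1-GST (1 uM final) preincubated with compound 15 min at room temperature, then FITC-labeled alphaIIb peptide (100 nM final) added for another 15 min. Polarization read at Ex 480/Em 540.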

[6] = Counterscreen qHTS for small molecule stabilizers of the endoplasmic reticulum resident proteome: GLuc-NoTag assay (AID 1508627; active = well fitted curve in the direction sought with a large enough effect; an effect the other way counts as inactive or inconclusive;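 also: SH-SY5Y cells given compound then 100 nM thapsigargin to empty ER calcium; series mostly up to about 76 µM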)
How it was run: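 SH-SY5Y cells stably expressing constitutively secreted GLuc (no SERCaMP tag) were pre-incubated 5 h, treated with compound for 19 h, then 100 nM thapsigargin for 4 h at 37C; medium GLuc read by coelenterazine luminescence.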

[7] = Confirmatory qHTS for small molecule stabilizers of the endoplasmic reticulum resident proteome: Secreted ER Calcium Modulated Protein (SERCaMP) assay (AID 1508628; active = well fitted curve in the direction sought with a large enough effect; an effect the other way counts as inactive or inconclusive; also: nearly all actives have a fitted effect of over 40% in size; also: potency is read from the fitted curve at half-maximal effect)
How it was run: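 SH-SY5Y cells stably expressing GLuc-SERCaMP, treated 16 h with compound (primary 1.53, 7.67, 38.3 uM; confirmation 11 concentrations, up to 76.6 uM), then 100 nM thapsigargin for 4 h. Secreted Gaussia luciferase in medium read by coelenterazine luminescence.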

[8] = Primary qHTS for inhibitors of SARS-S pseudo-typed particle cell entry (AID 1479145); also: nearly all actives have a fitted effect of over 45% in size; also: potency is read from the fitted curve at half-maximal effect
[9] = Primary qHTS for Huh7 cytotoxicity: counterscreen for inhibitors of MERS-S pseudotyped particle cell entry (AID 1479147); also: potency is read from the fitted curve at half-maximal effect
[10] = Primary qHTS for inhibitors of MERS-S pseudo-typed particle cell entry (AID 1479149); also: nearly all actives have a fitted effect of over 60% in size; also: potency is read from the fitted curve at half-maximal effect
[11] = Primary qHTS for Vero E6 cytotoxicity: counterscreen for inhibitors of SARS-S pseudo-typed particle cell entry (AID 1479150)

Measured: Potency

c1cc2c(c(N3CCNCC3)c1)OCCO2
inactive: [1] | [2] | [3] | [4] | [5] | [6] | [7]

COc1ccc2c(C(=O)c3ccc(Cl)cc3)c(C)n(CC(=O)O)c2c1
inactive: [1] | [3] | [4] | [5]

O=C(N[C@H]1N=C(c2ccccc2F)c2cccc3c2N(CC3)C1=O)c1cc2ccccc2[nH]1
inactive: [1] | [3] | [8] | [9] | [10] | [11] | [4] | [5]

CN1C(=O)CN=C(c2ccccc2)c2cc([N+](=O)[O-])ccc21
inactive: [1] | [2] | [3] | [4] | [5]

CC(C)=C[C@@H]1[C@@H](C(=O)OCc2coc(Cc3ccccc3)c2)C1(C)C
inactive: [1] | [2] | [3] | [5]

CCCOc1ccc(C(=O)OCCN(CC)CC)cc1N
inactive: [8] | [9] | [10] | [11]

CC(COc1ccccc1)NC(C)C(O)c1ccc(O)cc1 (stereo unspecified)
inactive: [8] | [9] | [10] | [11]

CCOP(=S)(OCC)O/N=C(\C#N)c1ccccc1
inactive: [2] | [3] | [4] | [5]

COC(=O)Nc1nc2ccc(S(=O)c3ccccc3)cc2[nH]1 (stereo unspecified)
inactive: [8] | [9] | [10]

CCOC(=O)NNc1nncc2ccccc12
inactive: [8] | [9] | [10] | [11]

COc1ccc2c3c1O[C@H]1[C@@H](O)C=C[C@H]4[C@@H](C2)N(C)CC[C@@]341
inactive: [2] | [3] | [5]

O=C1OC2(c3ccc(O)cc3Oc3cc(O)ccc32)c2ccccc21
inactive: [8] | [9] | [10] | [11]

CCN[C@H]1C[C@H](C)S(=O)(=O)c2sc(S(N)(=O)=O)cc21
inactive: [8] | [9] | [10] | [11]

O=c1[nH]cnc2c1ncn2[C@@H]1O[C@H](CO)[C@@H](O)[C@H]1O
inactive: [8] | [9] | [10] | [11]

CC(C)NCCCC1(C(N)=O)c2ccccc2-c2ccccc21
inactive: [8] | [9] | [10] | [11]

Oc1ccc2[nH]cc(CCCCN3CC=C(c4ccccc4)CC3)c2c1
inactive: [2] | [3] | [4] | [5] | [6]
active: [7] 12.6 µM

CC1(C)[C@@H](OC(=O)CCC(=O)O)CC[C@]2(C)[C@H]3C(=O)C=C4[C@@H]5C[C@@](C)(C(=O)O)CC[C@]5(C)CC[C@@]4(C)[C@]3(C)CC[C@@H]12
inactive: [8] | [9] | [10] | [11]

CC(CNC1CCCCC1)OC(=O)c1ccccc1 (stereo unspecified)
inactive: [8] | [9] | [10] | [11]

C[C@]12CC[C@H]3[C@@H](CCC4=CC(=O)CC[C@@H]43)[C@@H]1CC[C@@H]2O
inactive: [2] | [3] | [4] | [5]

c1ccc2[nH]c(-c3cscn3)nc2c1
inactive: [8] | [9] | [10] | [11]

CC(=O)Oc1ccc(C(c2ccc(OC(C)=O)cc2)c2ccccn2)cc1
active: [8] 1.41 µM
inactive: [9] | [10]

CCCCCCCCCCCCCCCCCCNC(=O)OC1CCN(C(=O)OC[C@H](COC(=O)N(Cc2cccc[n+]2CC)C(=O)c2ccccc2OC)OC)CC1
active: [8] 25.1 µM
inactive: [9]

CC(=O)Oc1ccc2c(c1)CC[C@@H]1[C@@H]2CC[C@]2(C)[C@@H](O)CC[C@@H]12
inactive: [8] | [9] | [10] | [11]

CC(C)(Oc1ccc(CCNC(=O)c2ccc(Cl)cc2)cc1)C(=O)O
inactive: [8] | [9] | [10] | [11]

CCCn1cnc2c1c(=O)n(CCCCC(C)=O)c(=O)n2C
inactive: [8] | [9] | [10] | [11]

Oc1c(Cl)cc(Cl)c2cccnc12
inactive: [8]

Clc1ccc(CSC(Cn2ccnc2)c2ccc(Cl)cc2Cl)cc1 (stereo unspecified)
inactive: [2] | [3] | [9] | [4] | [5]

CCCCCCCCCCCCCCCC[N+](C)(C)Cc1ccccc1
inactive: [9]
active: [8] 7.94 µM

C[C@@H](O)[C@H](N)C(=O)O
inactive: [8] | [9] | [10] | [11]

CCc1cccc2c3c([nH]c12)C(CC)(CC(=O)O)OCC3 (stereo unspecified)
inactive: [8] | [9] | [10] | [11]

c1ccc2c(c1)Sc1ccccc1N2CC1CN2CCC1CC2 (stereo unspecified)
inactive: [2] | [3] | [11] | [5]

C[C@@]12C(=O)OC(=O)[C@]1(C)C1CCC2O1
active: [8] 14.1 µM | [9] 22.4 µM

C[C@H]1O[C@@H](O[C@H]2CC[C@@]3(C)[C@H](CC[C@@H]4[C@@H]3C[C@@H](O)[C@]3(C)[C@@H](C5=CC(=O)OC5)CC[C@]43O)C2)C[C@H](O)[C@@H]1O[C@H]1C[C@H](O)[C@H](O[C@H]2C[C@H](O)[C@H](O[C@@H]3O[C@H](CO)[C@@H](O)[C@H](O)[C@H]3O)[C@@H](C)O2)[C@@H](C)O1
active: [8] 0.891 µM | [9] 1 µM
inactive: [10]

CC(=O)Oc1c(C)c(C)c2c(c1C)CC[C@@](C)(CCC[C@H](C)CCC[C@H](C)CCCC(C)C)O2
inactive: [8] | [9] | [10] | [11]

CCN(CC)C(=O)N1CCN(C)CC1
inactive: [8] | [9] | [10] | [11]

COc1ccc(CN(CCN(C)C)c2ccccn2)cc1
inactive: [8] | [9] | [10] | [11]

Nc1ccc2cc3ccc(N)cc3nc2c1
active: [8] 14.1 µM

NC(=O)CCCCC1CCSS1 (stereo unspecified)
inactive: [8] | [9] | [10] | [11]

[O-][n+]1ccccc1SSc1cccc[n+]1[O-]
inactive: [8]

CCCCCCCCCCCCCCCC[n+]1ccccc1
active: [8] 3.16 µM | [9] 11.2 µM | [10] 7.08 µM
